Source: PubChem
This is one part of a sample in which hits are shown more often than they occur.
Menin-MLL FL inh – displaces fluorescein MLL peptide from human menin; Fluorescence polarization, fluorescein-MLL peptide displacement from menin; FP activity change, % at 61.4 µM; 290,000 tested, under 10 active; active means well fitted curve in the direction sought with a large enough effect in the polarisation, not every such curve was filed as active; inconclusive means small, poorly fitted or top-dose-only effect, or effect the other way, or a change in a side signal; inactive means no such curve, though single readings can be large or run the other way; the % refers to the polarisation; further: % of control where 0% means no effect
MLL CXXC-DNA inh – blocks binding of human MLL CXXC domain to DNA | Potency, µM (doses to about 115 µM), inactives show top-dose activity change, negative = inhibition, most hits filed as inhibitors | MLL-CXXC / FITC-HOXA9 DNA fluorescence polarization | Q03164 | AID 2662 | 290,000 compounds, 0.037% hits; active means well fitted inhibition curve with a large enough effect in the polarisation, with a control signal flat, not every such curve was filed as active; inconclusive means small, poorly fitted or top-dose-only effect, or effect the other way, or a change in a side signal; inactive means no such curve, though single readings can be large or run the other way; the % refers to the polarisation; further: potency means the concentration at half of the fitted maximal effect
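Purified MLL-CXXC (added from a 7 uM solution) was preincubated 5 min at ambient with pinned compounds in 50 mM Tris-HCl pH 7.5, 50 mM NaCl, 1 mM DTT, 0.05% BSA. Fluorescein-labeled HOX-A9 DNA (50 nM solution) followed, 30 min, then polarization read.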
ERG-DNA inh – ERG Ets/DNA interaction inhibition. 370,000 compounds, 0.028% hits. fluorescence polarization, His-ERG Ets domain / labelled DNA. P11308. Potency, µM (highest dose often 76.9 µM), for inactives: at the top dose FP activity, negative = inhibition, actives largely listed as inhibitors; active means well fitted inhibition curve with a large enough effect in the polarisation, with a control signal flat; inconclusive means small, poorly fitted or top-dose-only effect, or effect the other way, or a change in a side signal; inactive means no such curve, though single readings can be large or run the other way; the % refers to the polarisation;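 further: polarization taken with two DNA probes labelled with fluorescein and Texas red; potency means the concentration at half of the fitted maximal effect; % of control where 0% means no effect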
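His-tagged ERG Ets domain (1 uM in the protein solution; 300mM KCl, 50mM Tris-HCl, 1mM EDTA, 1mM DTT, pH 7.5) received compound, then a probe mix of 5 nM fluorescein-DNA and 100nM Texas-615-DNA. Fluorescence polarization was read for both dyes.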
Menin-MLL TR inh – menin-MLL binding inhibition, Texas Red mutant peptide. Potency, µM (top dose mostly 61.6 µM), for inactives: at the top dose FP activity change, negative = inhibition, actives largely listed as inhibitors. O00255. Menin + Texas Red MLL mutant peptide, fluorescence polarization. 270,000 compounds, 0.23% hits; active means well fitted inhibition curve with a large enough effect in the polarisation, with a control signal flat, not every such curve was filed as active; inconclusive means small, poorly fitted or top-dose-only effect, or effect the other way, or a change in a side signal; inactive means no such curve, though single readings can be large or run the other way; the % refers to the polarisation; further: potency means the concentration at half of the fitted maximal effect; % of control where 0% means no effect
Target sequence (O00255 whole entry, looked up): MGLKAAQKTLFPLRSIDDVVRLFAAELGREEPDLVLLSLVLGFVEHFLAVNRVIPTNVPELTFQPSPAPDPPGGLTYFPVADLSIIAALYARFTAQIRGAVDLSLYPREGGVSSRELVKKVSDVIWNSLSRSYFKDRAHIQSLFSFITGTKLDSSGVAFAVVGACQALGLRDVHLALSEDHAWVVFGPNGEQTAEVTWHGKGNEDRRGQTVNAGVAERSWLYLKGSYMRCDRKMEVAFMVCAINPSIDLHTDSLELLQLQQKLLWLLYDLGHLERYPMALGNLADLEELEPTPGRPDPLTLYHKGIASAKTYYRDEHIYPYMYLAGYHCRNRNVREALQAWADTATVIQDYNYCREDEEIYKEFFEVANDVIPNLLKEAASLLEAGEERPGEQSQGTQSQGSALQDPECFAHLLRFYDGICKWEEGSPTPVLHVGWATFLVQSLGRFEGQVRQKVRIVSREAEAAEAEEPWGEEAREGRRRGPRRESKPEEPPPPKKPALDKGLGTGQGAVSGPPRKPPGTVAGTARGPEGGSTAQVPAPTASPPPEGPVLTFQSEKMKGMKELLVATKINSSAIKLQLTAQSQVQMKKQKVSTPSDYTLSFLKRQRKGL
Mm-Cpn inhibitor – M. maripaludis TRiC chaperonin inhibition. purified Mm-Cpn ATPase, ADP Transcreener TR-FRET. Potency, µM (top dose mostly 76.9 µM), without a hit: at the highest dose activity, negative = inhibition, actives largely listed as inhibitors. 330,000 compounds, 0.031% hits; active means well fitted inhibition curve with a large enough effect; inconclusive means small, poorly fitted or top-dose-only effect; further: potency means the concentration at half of the fitted maximal effect; on the % scale 0 is the no-effect control and ±100 the full control effect; nearly all actives have a fitted effect of over 80% in size
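ATPase turnover read by TR-FRET ADP competition (Eu cryptate antibody/ADP-d2, 665/590 nm): 10uM ATP final, 25nM Mm-CPN final, 30 min 37degC after 10-min compound preincubation, pH 7.4 Tris/KCl/MgCl2/DTT buffer.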
Numbers without * were called inactive; ? = inconclusive; nt = not tested or not shown; [ ] = dose if it differs, or a comment.

SMILES	Menin-MLL FL inh	MLL CXXC-DNA inh	ERG-DNA inh	Menin-MLL TR inh	Mm-Cpn inhibitor
O=c1c(-c2ccc(O)cc2)coc2cc(O[C@@H]3O[C@H](CO)[C@@H](O)[C@H](O)[C@H]3O)cc(O)c12	2.0	nt	nt	-2.7%	nt
COc1cccc(NC(=O)Cc2nc(-c3ccccc3)sc2-c2ccc(C)cc2)c1	7.6	-5.4%	4.1%	?	39.8µM*
CN(C)C1CCc2[nH]c3ccc(NC(=O)c4ccc(F)cc4)cc3c2C1 (stereo not drawn)	5.3	nt	nt	9.4%	nt
COc1ccc(C2=Nn3c(nnc3-c3ccccc3OC)SC2)cc1OC	5.3	-5.6%	3.1%	11.2µM*	-0.7%
Cc1ccc(CNc2ccc(O)cc2)cc1	3.8	nt	-29.8%	17.8µM*	-5.7%
COc1cc2nc(SCc3ccc(C(F)(F)F)cc3)n(Cc3cccs3)c(=N)c2cc1OC	4.1	5.2%	4.4%	17.2%	-21.2%
COC(=O)c1cccc(NC(=O)Cc2nc(-c3ccccc3)sc2-c2ccc(C)cc2)c1	nt	14.5%	0.3%	-26.3%	50.1µM*
CCNC(=O)[C@@H]1CCCN1C(=O)[C@H](CCCN=C(N)N)NC(=O)[C@H](CC(C)C)NC(=O)[C@@H](Cc1c[nH]c2ccccc12)NC(=O)[C@H](Cc1ccc(O)cc1)NC(=O)[C@H](CO)NC(=O)[C@H](Cc1c[nH]c2ccccc12)NC(=O)[C@H](Cc1cnc[nH]1)NC(=O)[C@@H]1CCC(=O)N1	-0.7	2.4%	nt	-19.0%	nt
N#Cc1cccc(-c2nc3cnc(Nc4ccccc4)nc3n(C[C@H]3CCCO3)c2=O)c1	?	nt	nt	28.2µM*	nt
COc1cc2c(cc1OC)CN(C(=O)/C=C/c1ccc(F)cc1)CC2	-10.2	14.0%	-2.4%	?	1.2%
CCCN1C=CC(=C/C=C(\C#N)C(=O)OCC)C=C1	?	?	nt	17.4%	-5.9%
CCN(CC)c1ccc(C=Nc2ccc(N(C)C)cc2)c(O)c1	?	?	0.6%	20µM*	-22.1%
CC(=O)Nc1cccc(N(C)S(C)(=O)=O)c1	6.1	0.1%	8.0%	3.5%	-3.4%
CNC(=S)N1N=C(c2ccc(C)cc2)CC1c1ccc(N(C)C)cc1 (stereo not drawn)	-1.9	54.0%	3.0%	7.0%	25.1µM*
CCOC(=O)NN1C(=O)c2ccccc2NC1c1cccs1 (stereo not drawn)	1.3	33.0%	35.5µM*	2.9%	-2.2%
Cc1ccc(N/C=C(\C2OC(=O)c3ccccc32)[N+](=O)[O-])c(C)c1 (stereo not drawn)	-17.0	-1.0%	12.7%	-5.2%	0.5%
Cc1cc(F)ccc1S(=O)(=O)Nc1ccccc1C(=O)Nc1ccccc1-c1nc2ccccc2[nH]1	14.3	6.5%	-2.8%	14.1µM*	?
Cc1ccc(Nc2c(-c3ccccn3)nc3cc(C)ccn23)cc1	-3.9	?	-6.9%	-28.8%	-0.6%
COc1ccc(-c2nnc3n2N=C(c2ccccc2OC)CS3)cc1OC	2.6	nt	nt	-16.7%	nt
CC(C)(CCCCCCCCCCC(C)(C)CC(=O)O)CC(=O)O	3.6	nt	nt	-19.8%	nt
COc1cc2nc(SCc3ccc(Cl)cc3Cl)n(Cc3cccs3)c(=N)c2cc1OC	0.5	21.5%	-2.9%	39.8µM*	?
CCOC(=O)/C(C#N)=C/C=C1\C=Cc2ccccc2N1CC	?	177.2%	36.5%	25.1µM*	0.6%
O=C1CCCC2=C1Sc1ccc(Cl)cc1N2	?	?	13.0%	nt	-11.9%
CC(=O)c1c(O)cc(O)c(C(C)=O)c1O	4.4	-1.1%	-1.2%	nt	1.5%
COc1cc2c(cc1OC)CN(C(=O)/C=C/c1cc(OC)c(OC)c(OC)c1)CC2	0.4	?	1.2%	10µM*	0.3%
SMILES	Menin-MLL FL inh	MLL CXXC-DNA inh	ERG-DNA inh	Menin-MLL TR inh	Mm-Cpn inhibitor
O=c1c(-c2ccccc2)nc2cnc(Nc3ccccc3)nc2n1C[C@H]1CCCO1	?	nt	nt	37.4%	nt
CCOC(=O)c1c(NC(=S)Nc2ccccc2)sc2c1CC(C)(C)SC2	10.3	6.4%	-1.0%	?	50.1µM*
Cc1ccc(S(=O)(=O)/N=C2\C=C(Nc3cccc(C(=O)O)c3)C(=O)c3ccccc32)cc1	-13.2	?	12.2%	?	-5.8%
CCC1(c2ccc(OC)cc2)NC(=O)N(C)C1=O (stereo not drawn)	-3.2	nt	nt	-13.2%	nt
Cc1ccc2c(CN(C)Cc3ccccc3)cc(=O)oc2c1C	0.8	-1.0%	35.5µM*	?	1.7%
N#CCC(=O)Nc1ccc(C(=O)OCC(=O)c2ccc3c(c2)OCO3)cc1	nt	nt	5.3%	nt	44.7µM*
CC(=O)Nc1cccc(S(C)(=O)=O)c1	5.3	2.5%	20µM*	0.1%	-1.2%
O=S(=O)(Nc1cc(O)cc2cccnc12)c1ccc(Cl)s1	7.0	nt	nt	?	nt
COC(=O)c1cc2c(-c3ccccc3)c(C)c3ccccn3c-2c1C(=O)OC	?	-1.2%	0.3%	35.5µM*	-29.2%
N=c1c2c(-c3ccccc3)c(-c3ccccc3)n(Cc3ccccc3)c2ncn1CCCn1ccnc1	-1.9	83.3%	7.9%	22.4µM*	1.3%
C[C@H]1Cc2c(COc3ccccc3)nc3c(c2CO1)CN(C(=O)C1CCCCC1)CC3	0.9[11.7 µM]	nt	nt	-16.5%[11.7 µM]	nt
CCOC(=O)NN1C(=O)c2ccccc2NC1c1cccnc1 (stereo not drawn)	-1.0	7.2%	1.8%	4.9%	1.2%
CCCN1C(=O)/C(=C/c2c(NCCCOCC)nc3c(C)cccn3c2=O)SC1=S	?	?	-16.8%	8.91µM*	0.4%
COc1ccc(C2=Nn3c(nnc3-c3ccc(OC)c(OC)c3)SC2)c(OC)c1	-4.7	nt	nt	-10.9%	nt
O=C(O)CC/C=C\CC[C@@H]1[C@@H](N2CCCCC2)[C@@H](O)C[C@@H]1OCc1ccc(-c2ccccc2)cc1	2.5	6.4%	nt	0.8%	nt
Cc1csc(NC(=O)CSc2nnc(NC(=O)COc3ccccc3)s2)n1	3.1	8.4%	-10.7%	39.8µM*	-0.3%
COc1ccc(NS(=O)(=O)c2cc(NC(=O)/C=C/c3cc(OC)ccc3OC)ccc2N2CCCCC2)cc1	0.3	2.6%	nt	10µM*	-9.3%
Cn1sc(=O)n(Cc2ccccc2)c1=O	-5.0	nt	nt	-5.3%	nt
CCCCn1cnc2c(c(-c3ccccc3)c(-c3ccccc3)n2Cc2ccco2)c1=N	1.3	1.2%	-8.0%	nt	0.6%
Cc1cc(F)ccc1S(=O)(=O)Nc1ccccc1C(=O)Nc1ncn[nH]1	6.2	-10.7%	-12.6%	1.0%	0.7%
Cc1ccc(-c2sc(-c3ccccc3)nc2CC(=O)Nc2ccccc2F)cc1	6.9	5.7%	-10.6%	?	-11.3%
Cc1ccn2c(Nc3ccc4c(c3)OCO4)c(-c3ccccn3)nc2c1	?	?	?	35.5µM*	-0.5%
COC(=O)CSc1nnc(-c2ccc(NS(=O)(=O)c3ccccc3)cc2)o1	-1.0	-10.0%	-1.6%	-8.1%	-1.0%
CC(C)OP(=O)(c1ccc(N(C)C)cc1)C(O)c1ccc(N(C)C)cc1 (stereo not drawn)	2.1	15.0%	-1.7%	10µM*	-5.4%
C=CC#CC[N+]1(CC#Cc2ccccc2)CCOCC1	-19.7	51.5%	4.8%	25.1µM*	-1.2%
